Compound activity (PubChem)
PKA-R1A act = PKA-R1A complex activation; activation, % at 11.4 µM; PKA-R1A dissociation, Cy5-IP20 fluorescence polarization; scaled: DMSO 0%, 113 µM cGMP 100%; P00514+P68181; 340,000 compounds, 0.083% hits; AID 504707;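 active means percent activation above the mean of all tested compounds plus 3 SD, cut at about 19% in these data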;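 further: higher means more PKAc released from R1A so a rise in polarization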
IDE cell activ = boosts human insulin-degrading enzyme activity in HEK cells; FAbeta-B cleavage, fluorescence polarization; 0% vehicle, 100% cell-free pure enzyme wells; 340,000 compounds, 0.073% hits; P14735; AID 493087; activation, % at 5.96 µM;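 active means activation above the mean of all tested compounds plus 3 SD, set per screening campaign, cut at about 17% in these data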
PKA-R2B act = activators of human PKA-R2B complex; AID 504700; activation, % at 11.4 µM; 340,000 compounds, 0.079% hits; PKA-R2B holoenzyme dissociation, Cy5-IP20 fluorescence polarization; R2B truncated from residue 108, S112A mutant; 0% DMSO only, 100% 113 µM cGMP; P22694+P31323;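 active means activation above a cutoff set at the mean over all compounds plus 3 SD, cut at about 18% in these data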;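 further: higher means more holoenzyme dissociation and a rise in polarization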
eLon inh = inhibits E. coli Lon protease; P0A9M0; purified E. coli Lon protease, fluorescence polarization; inhibition, % at 7.94 µM; 360,000 compounds, 0.42% hits; AID 602123; in the data active means inhibition above about 13%, passing the limit was not always enough;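 further: 0% = enzyme with probe and DMSO and 100% = no enzyme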
IDE inh = cellular human IDE inhibition; P14735; HEK cells, FAbetaB cleavage, fluorescence polarization; inhibition, % at 5.59 µM; 320,000 compounds, 0.41% hits;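 active means percent inhibition above the average of all tested compounds plus 3 SD, set per screening campaign, cut at about 16% in these data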;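 further: IDE supplied by intact live HEK cells; FP after avidin binding of uncleaved biotin substrate so inhibition keeps polarization high; 0% = DMSO wells and 100% = 60 µM reference IDE inhibitor Ii1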
Rin1-Abl PPI inh = inhibitors of human Rin1-Abl protein interaction | P00519+Q13671 | TR-FRET Rin1/Abl binding, biochemical | inhibition, % at 7.35 µM | 360,000 compounds, 0.4% hits | AID 588664; in the data active means inhibition above about 5%, passing the limit was not always enough
Rin1 Abl conf = Rin1-Abl interaction inhibition confirmation | shares compounds with Rin1-Abl PPI inh | TR-FRET Rin1-Abl binding, purified proteins | inhibition, % at 7.35 µM | 1,300 compounds, 49% hits | AID 602124
GFP quencher = quenches GFP fluorescence, counter-screen for Rin1-Abl inhibitors | 1,300 compounds, 8.5% hits | inhibitors/quenchers counterscreen | AID 602125 | shares compounds with Rin1-Abl PPI inh | inhibition, % at 6.75 µM;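 further: ABL1-eGFP fusion protein alone without its partner RIN1-SBP; 0% = protein with vehicle and 100% = wells lacking protein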
GFP quench dose = quenches GFP in dose response, Rin1-Abl counter-screen; GFP fluorescence interference/quenching counterscreen; shares compounds with Rin1-Abl PPI inh; 230 tested, under 10 active; IC50, µM; call rule not given here;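 further: ABL1-eGFP fusion protein alone without its RIN1 binding partner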
Numbers without * were called inactive; · = not tested or not shown. Rows were chosen to be rich in hits. Some 1.3% of all compounds tested hit in one or more screens of this group. Unless noted, no stated cut-off is given here; in the data, active means inhibition above about 6.5%; inactive means the rest.

SMILES | PKA-R1A act | IDE cell activ | PKA-R2B act | eLon inh | IDE inh | Rin1-Abl PPI inh | Rin1 Abl conf | GFP quencher | others
CCc1nn(CC(=O)N2CCC(C(N)=O)CC2)c(=O)c2cc3occc3n12 | 1 | 6 | -5 | -4 | 4 | 12* | -1 | 0
CC(C)OC(=O)CSc1nnc(Cc2ccccc2)n1C | 12 | 1 | 2 | -18 | 1 | 8.9* | -2 | 0
CCCCN1C(=O)NC2NC(=O)NC21 (stereo unspecified) | 0 | -7 | 0 | -5 | -1 | 97* | 99* | -2 | GFP quench dose=>68
C[C@@H]1O[C@@H](OC[C@H]2O[C@@H](Oc3c(-c4ccc(O)c(O)c4)oc4cc(O)cc(O)c4c3=O)[C@H](O)[C@@H](O)[C@@H]2O)[C@H](O)[C@H](O)[C@H]1O | 8 | 7 | -3 | 7 | -3 | 15* | 21* | 2 | GFP quench dose=>68
CCOC(=O)N1CCC(N2C(=O)c3ccccc3C2Nc2ccc(C)cc2)CC1 (stereo unspecified) | -7 | 2 | 0 | -5 | 5 | -1 | · | ·
CCOC(=O)N1CCC(N2C(=O)c3ccccc3C2Nc2ccc(S(=O)(=O)N(CC)CC)cc2)CC1 (stereo unspecified) | -13 | 3 | -6 | -4 | -5 | 11* | 10* | 1
CCCC(=O)NC(c1ccccc1OC)c1ccc2cccnc2c1O (stereo unspecified) | -3 | 3 | 7 | 1 | -3 | 7.0* | 5 | 3
Cc1cccc(NS(=O)(=O)c2ccc3[nH]c(=O)cc(C(=O)O)c3c2)c1 | -9 | 2 | -1 | 0 | 6 | 2 | · | ·
CSC1=NCCN1C(=O)c1cccc(Br)c1 | -6 | -4 | 4 | 4 | 4 | -1 | · | ·
CCCCC(=O)Nc1ccc(C(=O)N2CCCC(C(=O)OCC)C2)cc1 (stereo unspecified) | 1 | 5 | 1 | -12 | -1 | 7.3* | 2 | 1
O=c1c2ccccc2sn1-c1ccc(Cl)cc1 | 4 | · | -5 | -3 | · | 0 | · | ·
Cc1ccc(S(N)(=O)=O)c(C)c1-n1cnnn1 | 1 | 0 | 2 | -5 | 0 | 1 | · | ·
COc1cc2c(cc1OC)CN(CC(=O)Nc1cccc(C)c1)CC2 | -12 | 1 | -4 | -15 | -1 | 6.5* | 2 | 0
COc1ccc2c(c1OC)C(=O)OC2C1c2c(cc3c(c2OC)OCO3)CCN1C (stereo unspecified) | 5 | 7 | 0 | 4 | 3 | 2 | · | ·
CCC(c1nc2ccccc2c(=O)n1CCCn1ccnc1)N1C(=O)c2ccccc2C1=O (stereo unspecified) | -6 | 3 | -4 | -2 | 0 | 15* | 21* | 1 | GFP quench dose=>67
Oc1ccc(/C=N/Nc2ncc(Br)cn2)c(O)c1 | 1 | 2 | -14 | 7 | -2 | 12* | 9.9* | 2
O=c1ccc2ccc(OCCOc3cccc(Cl)c3)cc2o1 | -20 | 5 | -10 | -15 | -1 | 4 | · | ·
Cc1ccc(C2=NOC(C)(c3nnc(-c4ccncc4)o3)C2)cc1 (stereo unspecified) | 2 | -4 | -1 | 11 | 5 | 15* | 2 | 0
CCN(c1ccccc1)S(=O)(=O)c1ccc(N2CCN(c3ccc(O)cc3)CC2)nc1 | -4 | -6 | -4 | 3 | 1 | -1 | · | ·
CCSc1nnc(Cc2cc(=O)[nH]c(=O)[nH]2)n1-c1ccc(F)cc1 | -12 | 4 | 4 | -3 | -3 | 1 | · | ·
O=C(NC1CCCC1)c1ccc(CS(=O)Cc2ccccc2Cl)o1 (stereo unspecified) | 4 | -1 | 10 | 8 | 9 | 18* | 0 | 0
COc1ccc(C[C@H]2CN3C(=NC[C@@H]3Cc3ccc(O)cc3)N2C[C@H](C)NC(=O)c2ccc(C)c(Br)c2)cc1 | -6 | 8 | -9 | -1 | -2 | 9.4* | 1 | 0
O=C(NCc1cccnc1)c1cc(C2CCCN(C(=O)c3ccccn3)C2)on1 (stereo unspecified) | · | · | · | 7 | · | -4 | · | ·
Cc1ccc(NC2CCCN(C(=O)c3cc4ncccn4n3)C2)cc1C (stereo unspecified) | -5 | 6 | 0 | -6 | 7 | 37* | 1 | 0
COc1ccccc1C(=O)N=C1NC(=O)CC2C(=O)NCCN12 (stereo unspecified) | -2 | 0 | 5 | 5 | 0 | 8.8* | -3 | 2
SMILES | PKA-R1A act | IDE cell activ | PKA-R2B act | eLon inh | IDE inh | Rin1-Abl PPI inh | Rin1 Abl conf | GFP quencher | others
C#CCOCCOCCOCCNc1nc(N2CCN(C(=O)CCCCCCCCCCNC(=O)[C@H]([C@@H](C)CC)n3cc(CCCCN=C(N)N)nn3)CC2)nc(N2CCN(C(=O)CCCCCCCCCCNC(=O)[C@H](CCCCN)n3cc(C[C@@H](C)CC)nn3)CC2)n1 | · | · | · | · | -6 | · | · | ·
Cc1cc(C)nc(SCC(=O)Nc2ccc(S(=O)(=O)N3CCCCC3)cc2)n1 | 6 | 2 | -3 | -9 | -3 | 6.3* | 4 | 0
CCNC(=O)NC(=O)CSc1ccc(NC(C)=O)cc1 | 6 | -3 | -1 | 6 | 5 | 2 | · | ·
OCCN1CCN(c2ncnc3c2sc2nc(N4CCOCC4)c4c(c23)CCC4)CC1 | -11 | -6 | -16 | -3 | 7 | 15* | 23* | 2 | GFP quench dose=>68
COc1ccccc1NC(=O)C(C)n1cnc2c(oc3nc4c(cc32)CCCC4)c1=O (stereo unspecified) | -9 | 4 | 3 | 4 | -9 | -2 | · | ·
Cc1c(Cl)cccc1NC(=O)CSc1nncn1-c1cccnc1 | -14 | 4 | 2 | 8 | 0 | 5 | · | ·
COc1cccc(NC(=O)CSc2ccccn2)c1 | -6 | 6 | 1 | -4 | 1 | -4 | · | ·
Cc1ccc(C2(C(F)(F)F)NC(=O)N3C(=C2C#N)Nc2ccccc23)cc1 (stereo unspecified) | -7 | 0 | -4 | 11 | -1 | -2 | · | ·
Cc1occc1C(=O)NNC(=S)NCc1ccccc1 | -1 | 5 | 0 | 1 | 7 | 0 | · | ·
O=C(NCC12CC3CC(CC(C3)C1)C2)c1cc2n(n1)C(C(F)(F)F)CC(c1ccco1)N2 (stereo unspecified) | 2 | -1 | -17 | 5 | 2 | -2 | · | ·
COc1ccccc1-n1c(O)c(C=NCc2ccccn2)c2ccccc2c1=O | -2 | 3 | -6 | 6 | 5 | -2 | · | ·
CC(=O)c1ccc(S(=O)(=O)Nc2ccc(Cl)c(S(=O)(=O)N3CCCC3)c2)cc1 | -1 | 1 | -3 | -1 | -1 | 2 | · | ·
Cc1cc(C)n2[nH]c(=O)c(N=Nc3ccc(S(N)(=O)=O)cc3)c2n1 | -14 | 0 | -5 | -2 | 2 | -6 | · | ·
CC(C)(C)c1sc(N)nc1-c1ccccc1 | -6 | 1 | -1 | -3 | 3 | -2 | · | ·
